Test results reported in PubChem BioAssay (NCI).
This is part of a sample that, as a whole, favours compounds with a hit. Of some 79,000 tested, about 15% had one in any assay. Calls of active or inactive are those of the source. Rule as the data show it: active = growth inhibition above about 70%; inactive = the rest.

Legend:
[1] = NCI Yeast Anticancer Drug Screen. Data for the rad52 strain (AID 147);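 also: 0% = growth of vehicle-treated control cultures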; settings: S. cerevisiae rad52 mutant growth inhibition, stronger effect = higher value
Procedure, shortened: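 Vehicle-treated cultures served as the reference for growth inhibition of compound-exposed yeast bearing a DNA repair mutation.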

[2] = NCI Yeast Anticancer Drug Screen. Data for the wt1 strain (AID 149);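 also: 0% = growth of vehicle-treated wt1 cultures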; settings: S. cerevisiae wt1 strain (SPY 50644) growth inhibition, stronger effect = higher value
Procedure, shortened: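 Vehicle-normalised growth inhibition; strain wt1; compound exposure.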

[3] = NCI Yeast Anticancer Drug Screen. Data for the rad50EPP+ strain (AID 151);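 also: 0% = growth of vehicle-treated control cultures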; settings: S. cerevisiae rad50 mutant strain, stronger effect = higher value
Procedure, shortened: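 In this screen, rad50EPP+ yeast were exposed to compounds. Growth inhibition was scored against vehicle-treated controls.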

[4] = NCI Yeast Anticancer Drug Screen. Data for the mgt1 strain (AID 153); settings: S. cerevisiae mgt1 mutant growth inhibition, stronger effect = higher value
Procedure, shortened: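 mgt1 strain exposed; growth vs vehicle control recorded as inhibition.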

[5] = NCI Yeast Anticancer Drug Screen. Data for the rad50 strain (AID 155);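 also: 0% = growth of vehicle-only cultures of the same strain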; settings: S. cerevisiae rad50 strain growth inhibition, stronger effect = higher value
Procedure, shortened: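 A DNA repair-deficient yeast mutant serves as the test organism; compound-induced growth inhibition is calculated against vehicle-treated cells.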

[6] = NCI Yeast Anticancer Drug Screen. Data for the mec2-1 strain (AID 157); settings: S. cerevisiae mec2-1 strain, stronger effect = higher value
Procedure, shortened: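 Vehicle-treated cultures served as reference for growth inhibition of compound-exposed mec2-1 yeast.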

[7] = NCI Yeast Anticancer Drug Screen. Data for the rad14 strain (AID 159);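 also: 0% = growth of vehicle-treated control cultures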; settings: S. cerevisiae rad14 strain growth inhibition, stronger effect = higher value
Procedure, shortened: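 Vehicle-treated cultures served as the baseline for growth inhibition of a DNA repair-mutant yeast strain exposed to each compound.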

[8] = NCI Yeast Anticancer Drug Screen. Data for the sgs1 mgt1 strain (AID 161);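 also: 0% = growth of cultures given vehicle only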; settings: S. cerevisiae sgs1 mgt1 strain, stronger effect = higher value
Procedure, shortened: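 Test agents were incubated with a DNA-repair-mutant yeast strain. Growth was then read and compared against vehicle-treated controls.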

[9] = NCI Yeast Anticancer Drug Screen. Data for the CLN2oe strain (AID 163);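 also: 0% = growth of vehicle-only control cultures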; settings: S. cerevisiae CLN2oe strain, stronger effect = higher value
Procedure, shortened: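 Inhibition relative to vehicle-treated yeast is reported. Cells: strain with genetic alteration in cell-cycle control, grown with compound.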

[10] = NCI Yeast Anticancer Drug Screen. Data for the cln2 rad14 strain (AID 165);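 also: 0% = growth equal to vehicle treated cultures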; settings: S. cerevisiae cln2 rad14 strain, stronger effect = higher value
Procedure, shortened: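 Each compound was tested on cln2 rad14 yeast. Inhibition of growth was calculated against vehicle-exposed controls.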

[11] = NCI Yeast Anticancer Drug Screen. Data for the bub3 strain (AID 167); settings: S. cerevisiae bub3 mutant strain, stronger effect = higher value
Procedure, shortened: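 Inhibition values come from growth of compound-treated mutant yeast normalised to vehicle-treated controls.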

[12] = NCI Yeast Anticancer Drug Screen. Data for the wt2 strain (AID 169);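 also: 0% = growth of vehicle-treated yeast cultures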; settings: S. cerevisiae wt2 strain growth inhibition, stronger effect = higher value
Procedure, shortened: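 Inhibition of yeast growth was determined after compound treatment, normalised to controls receiving only vehicle.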

[13] = NCI Yeast Anticancer Drug Screen. Data for the mlh1 strain (AID 171);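 also: 0% = growth of vehicle-treated control cultures of the same strain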; settings: S. cerevisiae mlh1 strain growth inhibition, stronger effect = higher value
Procedure, shortened: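 Vehicle-normalised growth inhibition of a repair- or checkpoint-altered yeast strain following compound treatment.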

[14] = NCI Yeast Anticancer Drug Screen. Data for the sgs1 strain (AID 173);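 also: 0% = growth of vehicle-only control cultures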; settings: S. cerevisiae sgs1 mutant, stronger effect = higher value
Procedure, shortened: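 Screen format: yeast with repair or checkpoint alterations, compound exposure, growth read relative to vehicle.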

[15] = NCI Yeast Anticancer Drug Screen. Data for the mlh1 rad18 strain (AID 175); settings: S. cerevisiae mlh1 rad18 strain growth inhibition, stronger effect = higher value
Procedure, shortened: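 Vehicle-treated cultures served as the reference for growth inhibition in a yeast strain carrying DNA damage repair alterations exposed to each compound.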

[16] = NCI Yeast Anticancer Drug Screen. Data for the rad18 strain (AID 177); settings: S. cerevisiae rad18 mutant growth inhibition, stronger effect = higher value
Procedure, shortened: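 Test articles were incubated with altered yeast defective in DNA damage repair. Results are given as inhibition of growth versus vehicle.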

[17] = at 5.0 µM (retest, dose inferred, filed as 0.5)
[18] = at 50.0 µM (retest, dose inferred, filed as 5.0)

Measured: growth inhibition

O=C1c2ccccc2-c2n[nH]c3cccc1c23
inactive: [1]; at 1.2 µM -28% | [1]; at 3.7 µM 10% | [1]; at 11.0 µM 69% | [2]; at 1.2 µM -21% | [2]; at 3.7 µM -28% | [2]; at 11.0 µM -12% | [2]; at 33.0 µM 10% | [2]; at 100.0 µM 11% | [3]; at 1.2 µM 7% | [3]; at 3.7 µM 69% | [4]; at 1.2 µM -40% | [4]; at 3.7 µM -32% | [4]; at 11.0 µM -10% | [4]; at 33.0 µM 27% | [4]; at 100.0 µM 32% | [5]; at 1.2 µM -21% | [5]; at 3.7 µM 29% | [5]; at 11.0 µM 67% | [5]; at 50.0 µM 69.2% | [6]; at 1.2 µM -67% | [6]; at 3.7 µM -38% | [6]; at 11.0 µM -5% | [6]; at 33.0 µM 26% | [6]; at 50.0 µM 54.3% | [6]; at 100.0 µM 46% | [7]; at 1.2 µM -18% | [7]; at 3.7 µM -24% | [7]; at 11.0 µM -6% | [7]; at 33.0 µM 23% | [7]; at 100.0 µM 28% | [8]; [17] -5% | [9]; at 1.2 µM -52% | [9]; at 3.7 µM -21% | [9]; at 11.0 µM -26% | [9]; at 33.0 µM -6% | [9]; at 100.0 µM 1% | [10]; [17] 44% | [10]; at 50.0 µM 38.9% | [11]; at 1.2 µM -1% | [11]; at 3.7 µM -15% | [11]; [17] 0% | [11]; at 11.0 µM 22% | [11]; at 33.0 µM 46% | [11]; at 50.0 µM 65.6% | [11]; at 100.0 µM 53% | [12]; at 1.2 µM -20% | [12]; at 3.7 µM -20% | [12]; at 11.0 µM 2% | [12]; at 33.0 µM 41% | [12]; at 100.0 µM 36% | [13]; at 1.2 µM -42% | [13]; at 3.7 µM -38% | [13]; at 11.0 µM 9% | [13]; at 33.0 µM 39% | [13]; at 100.0 µM 58% | [14]; at 1.2 µM -39% | [14]; at 3.7 µM -16% | [14]; at 11.0 µM 3% | [14]; at 33.0 µM 35% | [14]; at 100.0 µM 27% | [16]; at 1.2 µM -49% | [16]; at 3.7 µM -32% | [16]; at 11.0 µM -1% | [16]; at 33.0 µM 33% | [16]; at 100.0 µM 50%
active: [1]; at 33.0 µM 84% | [1]; at 100.0 µM 78% | [3]; at 11.0 µM 86% | [3]; at 33.0 µM 88% | [3]; at 100.0 µM 73% | [5]; [17] 100% | [5]; at 33.0 µM 79% | [5]; [18] 99% | [5]; at 100.0 µM 74% | [6]; [17] 100% | [6]; [18] 100% | [8]; [18] 86% | [8]; at 50.0 µM 78.1% | [10]; [18] 87% | [11]; [18] 89% | [15]; [17] 100% | [15]; [18] 100% | [15]; at 50.0 µM 81.1%

COC(=O)c1ccc([N+](=O)[O-])c(O)c1
inactive: [1]; at 1.2 µM -5% | [1]; at 3.7 µM -3% | [1]; at 11.0 µM 17% | [1]; at 33.0 µM 49% | [2]; at 1.2 µM -12% | [2]; at 3.7 µM -10% | [2]; at 11.0 µM 3% | [2]; at 33.0 µM 28% | [3]; at 1.2 µM -3% | [3]; at 3.7 µM -25% | [3]; at 11.0 µM 3% | [4]; at 1.2 µM -15% | [4]; at 3.7 µM -13% | [4]; at 11.0 µM -4% | [4]; at 33.0 µM 44% | [5]; at 1.2 µM -5% | [5]; at 3.7 µM -28% | [5]; [17] 2% | [5]; at 11.0 µM -17% | [5]; at 33.0 µM 37% | [5]; [18] 65% | [6]; at 1.2 µM -26% | [6]; at 3.7 µM -23% | [6]; [17] -7% | [6]; at 11.0 µM -4% | [6]; at 33.0 µM 35% | [7]; at 1.2 µM -16% | [7]; at 3.7 µM -13% | [7]; at 11.0 µM -7% | [7]; at 33.0 µM 27% | [8]; [17] 5% | [8]; [18] 4% | [9]; at 1.2 µM -6% | [9]; at 3.7 µM 1% | [9]; at 11.0 µM 1% | [9]; at 33.0 µM 35% | [10]; [17] -2% | [10]; [18] 65% | [10]; at 50.0 µM 58.3% | [11]; at 1.2 µM -22% | [11]; at 3.7 µM -31% | [11]; [17] -7% | [11]; at 11.0 µM -20% | [11]; at 33.0 µM 6% | [11]; [18] 56% | [12]; at 1.2 µM 3% | [12]; at 3.7 µM 7% | [12]; at 11.0 µM 4% | [12]; at 33.0 µM 63% | [13]; at 1.2 µM -4% | [13]; at 3.7 µM -1% | [13]; at 11.0 µM 7% | [13]; at 33.0 µM 67% | [14]; at 1.2 µM 22% | [14]; at 3.7 µM 32% | [14]; at 11.0 µM 21% | [15]; [17] -28% | [16]; at 1.2 µM -9% | [16]; at 3.7 µM -2% | [16]; at 11.0 µM 8% | [16]; at 33.0 µM 52%
active: [1]; at 100.0 µM 98% | [2]; at 100.0 µM 98% | [3]; at 33.0 µM 76% | [3]; at 100.0 µM 99% | [4]; at 100.0 µM 98% | [5]; at 50.0 µM 77.5% | [5]; at 100.0 µM 97% | [6]; [18] 75% | [6]; at 50.0 µM 85% | [6]; at 100.0 µM 99% | [7]; at 100.0 µM 98% | [8]; at 50.0 µM 89.7% | [9]; at 100.0 µM 98% | [11]; at 50.0 µM 78.9% | [11]; at 100.0 µM 99% | [12]; at 100.0 µM 99% | [13]; at 100.0 µM 99% | [14]; at 33.0 µM 81% | [14]; at 100.0 µM 98% | [15]; [18] 88% | [15]; at 50.0 µM 72.9% | [16]; at 100.0 µM 98%
